Source: PubChem BioAssay (National Center for Advancing Translational Sciences (NCATS))
Most compounds without a hit are left out; they make up all but 2.2% or so of the library.
TDP43 rescue – qHTS of TDP-43 Inhibitors | Potency, µM (top dose mostly 46.1 µM), for the others: top-dose growth rescue (activation), most hits filed as activators | AID 652104, 2013 | 1.8% of 410,000 active | TDP-43 expressing yeast growth rescue, BacTiter-Glo, 24 h; also: % of control where 0% means no effect; nearly all actives have a fitted effect of over 50% in size
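Yeast cells expressing TDP-43 under galactose induction are exposed to compounds for 24 hr at 30 deg C. BacTiter-Glo luminescence measures growth, so protective compounds score as activators.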
Mito fusion act – qHTS Assay for Small Molecule Inhibitors of Mitochondrial Division or Activators of Mitochondrial Fusion | Potency, µM (highest dose often 46.1 µM), without a hit: at the highest dose growth rescue (activation), actives largely listed as activators | 0.23% of 320,000 active | S. cerevisiae fusion-defective mutant growth rescue, CellTiterGlo 48 h; also: % of control where 0% means no effect; nearly all actives have a fitted effect of over 45% in size
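Luminescent cell viability in 1536-well qHTS format served as the measure of rescued growth in ts fusion-mutant S. cerevisiae cultured on non-fermentable YPEG for 48 hours at 37C.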
FUS yeast rescue – qHTS for Suppressors of FUS Proteinopathy: Primary screen using FUS-linked yeast assay. S. cerevisiae FUS-expressing, growth rescue, OD600, 24 h. Potency, µM (doses to about 76.6 µM), hits mostly activators. 0.24% of 390,000 active;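 also: plate controls were DMSO vehicle for no effect and reference control for full effect; nearly all actives have a fitted effect of over 55% in size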
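Yeast FUS proteinopathy model; galactose-induced FUS (2%), starting OD 0.005. Cpds in dilution series, 24hr, 30C, 99% humidity. Abs 600 nm growth. Pos ctrl CP55940 (top 92uM final); neg ctrl DMSO.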
aSyn rescue – qHTS of alpha-syn Inhibitors; Yeast expressing alpha-synuclein, growth rescue, BacTiter-Glo, 24 h; Potency, µM (top dose mostly 46.1 µM), inactives show at the highest dose growth rescue (activation), most hits filed as activators; 0.14% of 370,000 active; AID 652106, 2013; also: % of control where 0% means no effect; nearly all actives have a fitted effect of over 65% in size
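Readout is rescue of growth in alpha-synuclein-expressing yeast, so inhibitors of toxicity appear as activators. Growth after 24 hr at 30 deg C in galactose medium is quantified by luminescence.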
Abeta rescue – qHTS for compounds that reverse cellular toxicity of Amyloid beta (A-beta) peptide in yeast: Primary Screen; yeast expressing A-beta42, growth rescue, OD600, 48 h; response scale: 0% DMSO, 100% iron-clioquinol control; Potency, µM (titrated, usually from 46.1 µM), actives largely listed as activators; 0.063% of 410,000 active; also: nearly all actives have a fitted effect of over 55% in size
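Yeast growth medium received pinned compounds, then yeast cells expressing toxic A-beta were added; plates incubated at 30 C for 48 hr. Growth read as absorbance at 600 nm, normalized to DMSO and equimolar FeCl3 plus clioquinol controls.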
ERG Ets-DNA blk – qHTS for Small Molecule Inhibitors of the ERG Ets/DNA interaction | fluorescence polarization, His-ERG Ets domain / labelled DNA | Transcriptional regulator ERG (Homo sapiens), P11308 | Potency, µM (series often up to 76.9 µM), for the others: top-dose FP activity, negative = inhibition, actives largely listed as inhibitors | AID 624246, 2012 | 0.028% of 370,000 active; active = well fitted inhibition curve with a large enough effect in the polarisation, with a control signal flat; inconclusive = small, poorly fitted or top-dose-only effect, or effect the other way, or a change in a side signal; inactive = no such curve, though single readings can be large or run the other way; the % refers to the polarisation;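 also: polarization taken with two DNA probes labelled with fluorescein and Texas red; % of control where 0% means no effect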
Target sequence (P11308 whole entry, looked up, the tested form may be a part): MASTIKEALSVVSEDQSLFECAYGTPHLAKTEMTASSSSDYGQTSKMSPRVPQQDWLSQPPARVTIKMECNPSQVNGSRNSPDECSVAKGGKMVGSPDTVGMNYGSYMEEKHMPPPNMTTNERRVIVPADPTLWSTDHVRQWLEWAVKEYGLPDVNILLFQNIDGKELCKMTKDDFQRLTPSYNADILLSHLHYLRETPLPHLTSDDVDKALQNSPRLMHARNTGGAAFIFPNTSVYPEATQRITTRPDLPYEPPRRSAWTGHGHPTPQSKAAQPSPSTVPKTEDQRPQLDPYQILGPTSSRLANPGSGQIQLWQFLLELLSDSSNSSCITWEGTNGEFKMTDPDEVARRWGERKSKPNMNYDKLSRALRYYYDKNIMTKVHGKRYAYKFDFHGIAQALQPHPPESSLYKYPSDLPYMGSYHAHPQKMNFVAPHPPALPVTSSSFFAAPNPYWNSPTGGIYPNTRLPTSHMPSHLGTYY
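His-tagged ERG Ets domain (1 uM in the protein solution; 300mM KCl, 50mM Tris-HCl, 1mM EDTA, 1mM DTT, pH 7.5) received compound, then a probe mix of 5 nM fluorescein-DNA and 100nM Texas-615-DNA. Fluorescence polarization was read for both dyes.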
* = called active by the depositor; i = inactive; ? = inconclusive; / = not tested or not shown; ! = not active in a repeat; [ ] = remark or other dose. Unless noted, calls follow the shape of the dose curve; as a rule, active = well fitted curve in the direction sought with a large enough effect; inconclusive = small, poorly fitted or top-dose-only effect, or another doubt; inactive = no such curve, though single readings can be large; an effect the other way counts as inactive or inconclusive. Potency is read from the fitted curve at half-maximal effect.

SMILES	TDP43 rescue	Mito fusion act	FUS yeast rescue	aSyn rescue	Abeta rescue	ERG Ets-DNA blk
Cc1cccc(Nc2nc(-c3ccccc3)nc3ccccc23)c1	25µM*	/	i	/	i	-4%
CCC(CC)c1nnc(NC(=O)c2c(C)nn(Cc3ccccc3Cl)c2C)s1	?	12%	8.9µM*	7%	i	-15%
O=C1C=C(c2cccc(OCc3ccccc3)c2)C[C@@H](c2ccc3c(c2)OCO3)C1	-24%	3%	i	-13%	i	16%
CCOC(=O)c1nnn(-c2nonc2N)c1CSc1ccc(C)cc1	22µM*	?	i	15%	i	-7%
Cc1ccc(N(CC(=O)N2CCN(c3ccc(Cl)cc3)CC2)S(=O)(=O)c2c(C)nn(C)c2C)cc1	22%	/	i	/	i	0%
O=C(Nc1ccc(C(F)(F)F)cc1Cl)c1ccc(Cn2cc(Br)cn2)o1	?	1%	i	4%	i	/
COc1ccc(Br)c(C(=O)OCC(=O)NC2CCCCCC2)c1	22µM*	23%	i	16%	i	3%
O=C(CSc1nc2ccccc2c(=O)n1-c1ccccc1)NCc1ccc2c(c1)OCO2	-8%	6%	i	5%	i	/
O=C(Nc1nc(-c2ccc(Cl)cc2Cl)cs1)C1CCCO1 (configuration not stated)	13µM*	27%	i	-7%	i	-4%
O=C(CCS(=O)(=O)c1cc2c(cc1Cl)NC(=O)CO2)NCc1ccccc1Cl	2%	/	i	-1%	i	-1%
CCOC(=O)c1cccc(NS(=O)(=O)c2ccc(-c3coc(C)n3)cc2)c1	35µM*	/	i	6%	i	-3%
COC(=O)[C@]12C[C@H](CC(=O)NCC34CC5CC(CC(C5)C3)C4)C(=O)N(Cc3ccco3)C1=C[C@H](C(C)C)O[C@@H]2C1CC1	/	/	25µM*	/	/	/
COc1cc(C2C(=O)N(C3CCCCCC3)CC(=O)N2Cc2ccccc2)ccc1OC(C)C (configuration not stated)	0%	/	?	/	i	7%
Cc1cccc(C(=O)NCCc2sc(-c3ccccc3)nc2C)c1	?	/	i	?	i	4%
O=C(Nc1ccc(OCc2cc(=O)n3c4c(sc3n2)CCCC4)cc1)c1ccccc1	?	/	i	/	i	-12%
CC1(C)CN(c2ccc(Br)cc2)C(=O)[C@H]1CC(=O)Nc1ccccc1	18µM*	/	i	12%	i	/
CCOc1ccc(CCNC(c2nnc(-c3ccccc3)o2)c2ccccc2Cl)cc1OCC (configuration not stated)	?	/	?	/	i	-2%
CC(=O)NCc1ccc(C(=O)CCl)cc1	21%[9.22 µM]	?	i	-17%	i	-3%
O=C(O)c1ccc(Nc2cccc(F)c2)c([N+](=O)[O-])c1	?	9%	i	2%	i	9%
O=C1C(=O)c2ccc(-c3ccccc3)cc2-c2ccccc21	3.5µM*	-21%	i	-36%	i	-2%
O=C(Nc1ccc(F)c(Cl)c1)C1Cc2ccccc2CN1S(=O)(=O)c1ccc(F)cc1 (configuration not stated)	?	/	i	/	i	-3%
N#CCSc1nnc(Cc2cccs2)n1C1CCCCC1	?	2%	i	-3%	i	-3%
COc1cc2ncc3c(-c4ccccc4)nn(-c4ccc(C)cc4)c3c2cc1OC	7.1µM*	/	i	/	i	0%
CC1CCC(Nc2ncnc3onc(-c4ccc(Cl)cc4)c23)CC1 (configuration not stated)	20µM*	/	i	-1%	i	-4%
N#Cc1ccc(C(=O)Nc2nnc(-c3cccs3)o2)cc1	14%	5%	i	18%	i	10%
Cc1ccc(Cl)cc1N1CCN(C(=O)c2cn(C)c3ccc(S(=O)(=O)N4CCCCC4)cc3c2=O)CC1	17%	/	i	/	i	-1%
